Measurements: the supplement of paper PMC13172266
Counter-ions that a name gives are not always drawn.

Assays:
Assay in all cases: cell proliferation relative to vehicle (% of vehicle); higher = less growth inhibition
Conditions in all cases: 72 h
[1] = tested on: U2932 TK216-resistant clone 2
Summary of the method: (§1)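 A library of 348 targeted inhibitors was screened against the ABC-DLBCL cell line U2932, using parental cells and two clones made resistant to an ETS-targeting agent through repeated exposure over almost a year. The cells were cultured at 37°C and 5% CO2 in medium containing 10% FBS and treated at 500 nM or 50 nM for 72 h, after which MTT was added for 4 h, stopped with 25% SDS, and absorbance was read on a Cytation 3. Proliferation is given as the percentage of proliferating cells relative to the vehicle, DMSO.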

[2] = tested on: U2932 TK216-resistant clone 3
Summary of the method: as §1

U2932 parental = tested on: U2932 parental
Summary of the method: as §1

Structure (SMILES) | cell proliferation ([1]; 50 nM) | cell proliferation ([1]; 500 nM) | cell proliferation ([2]; 50 nM) | cell proliferation ([2]; 500 nM) | cell proliferation (U2932 parental; 50 nM) | cell proliferation (U2932 parental; 500 nM)
NC(=O)Nc1sc(-c2ccc(F)cc2)cc1C(N)=O | 109 | 92.7 | 106 | 102 | 104 | 99.5
CCCS(=O)(=O)Nc1ccc(F)c(C(=O)c2c[nH]c3ncc(Cl)cc23)c1F | 99.4 | 97.3 | 106 | 106 | 95.1 | 95.6
CN1CCN(CCCNc2ncc(Cl)c(-c3cc4c(C(=O)NC5CC5)cccc4s3)n2)CC1 | 101 | 86.5 | 98.2 | 99 | 95.3 | 100
Cc1cc(Nc2cc(N3CCN(C)CC3)nc(/C=C/c3ccccc3)n2)n[nH]1 [ENMD-2076 L-(+)-Tartaric acid] | 101 | 61.9 | 105 | 57.2 | 99 | 47.6
CCc1cncnc1N1CCN(Cc2nc3ccc(C(F)(F)F)cc3[nH]2)CC1 | 100 | 101 | 96 | 100 | 88.9 | 92
CS(=O)(=O)CCNCc1ccc(-c2ccc3ncnc(Nc4ccc(OCc5cccc(F)c5)c(Cl)c4)c3c2)o1 | 101 | 85.9 | 94.2 | 84.4 | 96.6 | 97.3
CC(C)(C)c1cnc(CSc2cnc(NC(=O)C3CCNCC3)s2)o1 | 91.1 | 14.7 | 77.8 | 17.2 | 90.1 | 12.1
COc1cc(OCc2cccc(-c3ccccc3)c2C)cc(OC)c1CN1CCCC[C@H]1C(=O)O [PD-1/PD-L1 inhibitor 1] | 103 | 99.6 | 96.8 | 104 | 101 | 95.3
CN(C)CC[C@H](CSc1ccccc1)Nc1ccc(S(=O)(=O)NC(=O)c2ccc(N3CCN(Cc4ccccc4-c4ccc(Cl)cc4)CC3)cc2)cc1[N+](=O)[O-] | 89.5 | 39.6 | 96.6 | 37.4 | 92 | 61.2
Cc1cccc(-c2[nH]c(CNc3ccccc3F)nc2-c2ccc3ncnn3c2)n1 | 106 | 102 | 99.6 | 106 | 104 | 98.6
Cc1ccc(S(=O)(=O)/C=C/C#N)cc1 | 107 | 113 | 109 | 104 | 102 | 102
Cc1cnc(-c2cnc(NCCNc3ccc(C#N)cn3)nc2-c2ccc(Cl)cc2Cl)[nH]1 | 101 | 97.6 | 107 | 96.8 | 99.8 | 95
Cc1cnc(-c2ccccc2C(C)C)nc1NCc1ccc(-n2ccnn2)cc1 | 108 | 97.8 | 105 | 108 | 101 | 98.5
Cc1cc(NC(=O)c2cccc(NC(=O)/C=C/CN(C)C)c2)ccc1Nc1nccc(-c2cccnc2)n1 | 99.5 | 106 | 108 | 116 | 96.8 | 103
O=C(Nc1cc(C(F)(F)F)cc(C(F)(F)F)c1)c1cc(Cl)ccc1O | 103 | 104 | 109 | 102 | 102 | 101
N=C1NC(=O)/C(=C/c2ccc(O)cc2)S1 [Mirin] | 103 | 94.6 | 107 | 102 | 90.9 | 97.3
COc1ccc(C2=N[C@H](c3ccc(Cl)cc3)[C@H](c3ccc(Cl)cc3)N2C(=O)N2CCNC(=O)C2)c(OC(C)C)c1 [Nutlin-3b] | 105 | 96.6 | 100 | 107 | 102 | 99.6
CCOc1cc(C(=O)N2CCC(N3CCN(C)CC3)CC2)ccc1Nc1ncc2c(n1)N(C1CCCC1)c1ccccc1C(=O)N2C | 95 | 74.3 | 95.4 | 65.4 | 94.8 | 75.5
NC(=O)c1ncn([C@@H]2O[C@H](CO)[C@@H](O)[C@H]2O)c1O [Mizoribine] | 104 | 108 | 100 | 99.7 | 104 | 102
COc1cc([C@@H]2c3cc4c(cc3[C@@H](O[C@@H]3O[C@@H]5CO[C@@H](C)O[C@H]5[C@H](O)[C@H]3O)[C@H]3COC(=O)[C@H]23)OCO4)cc(OC)c1O [Etoposide] | 95.7 | 53.8 | 99.3 | 74.9 | 93.3 | 68.8
N#CC[C@H](C1CCCC1)n1cc(-c2ncnc3[nH]ccc23)cn1 | 100 | 95.4 | 103 | 108 | 96.7 | 96.5
O=C(NOC[C@H](O)CO)c1ccc(F)c(F)c1Nc1ccc(I)cc1F | 101 | 101 | 96.6 | 96 | 92.3 | 91.5
Clc1ccc(Nc2nnc(Cc3ccncc3)c3ccccc23)cc1 [Vatalanib (PTK787) 2HCl] | 109 | 99.8 | 108 | 113 | 93.1 | 102
O=c1ncccn1[C@@H]1O[C@H](CO)[C@@H](O)[C@H]1O [Zebularine] | 111 | 95.5 | 102 | 99.9 | 105 | 102
CC(C)N(C[C@H]1O[C@@H](n2cnc3c(N)ncnc32)[C@H](O)[C@@H]1O)[C@H]1C[C@@H](CCc2nc3cc(C(C)(C)C)ccc3[nH]2)C1 | 98.8 | 91.9 | 97.2 | 91.6 | 101 | 95.4

Structure (SMILES) | cell proliferation ([1]; 50 nM) | cell proliferation ([1]; 500 nM) | cell proliferation ([2]; 50 nM) | cell proliferation ([2]; 500 nM) | cell proliferation (U2932 parental; 50 nM) | cell proliferation (U2932 parental; 500 nM)
CN(C)Cc1ccc(S(=O)(=O)n2ccc(/C=C/C(=O)NO)c2)cc1 [Resminostat] | 99.1 | 93.8 | 92 | 90.4 | 93.4 | 84.7
Cc1c(NC(=O)OC[C@@H]2COCCN2)cn2ncnc(Nc3ccc4c(cnn4Cc4cccc(F)c4)c3)c12 | 100 | 80.4 | 98.1 | 71.9 | 97.2 | 81.6
Cc1nc(C(=O)NCC(=O)O)c(O)c2ccc(Oc3ccccc3)cc12 | 102 | 98.6 | 104 | 98.5 | 98.3 | 95.4
Cc1cc(Nc2nc(N[C@@H](C)c3ncc(F)cn3)ncc2Cl)[nH]n1 | 116 | 108 | 105 | 117 | 96.7 | 91.5
CCCCc1nc2cc(/C=C/C(=O)NO)ccc2n1CCN(CC)CC [Pracinostat (SB939)] | 107 | 54 | 89.2 | 64.4 | 91.7 | 50.1
CN(c1ncccc1CNc1nc(Nc2ccc3c(c2)CC(=O)N3)ncc1C(F)(F)F)S(C)(=O)=O | 95.6 | 91.2 | 99.2 | 95.2 | 96.9 | 87.2
CNC(=O)c1ccccc1Sc1ccc2c(/C=C/c3ccccn3)n[nH]c2c1 [Axitinib] | 110 | 92.8 | 102 | 92.8 | 95.6 | 87.4
CC(C)CCN1c2nc(Nc3cc(F)c(O)c(F)c3)ncc2N(C)C(=O)C1C (stereo not given) | 114 | 99.9 | 106 | 91.3 | 105 | 97.3
Cn1cc(CNCC2CCN(c3ncc(C(=O)NO)cn3)CC2)c2ccccc21 | 8.61 | 5.78 | 11.4 | 10.2 | 4.68 | 0.113
C[C@]12CCC(=O)C=C1CC[C@@H]1[C@@H]2[C@@H](O)C[C@@]2(C)[C@H]1CC[C@]2(O)C(=O)CO [Hydrocortisone] | 95.7 | 81.2 | 97.8 | 85.1 | 96.1 | 87.3
CC[C@@](C)(Nc1ccnc(-c2c[nH]c3ncccc23)n1)C(=O)NCC(F)(F)F [Decernotinib (VX-509)] | 103 | 92.4 | 97.4 | 105 | 98.2 | 98.6
Nc1nc(N)c2nc(-c3cccc(O)c3)c(-c3cccc(O)c3)nc2n1 | 103 | 100 | 110 | 96.6 | 99 | 99.2
COc1cc(Nc2nc3ccccc3nc2NS(=O)(=O)c2ccc(NC(=O)c3ccc(C)c(OC)c3)cc2)cc(OC)c1 | 98.5 | 106 | 104 | 103 | 105 | 104
Cn1cc(/C=C2\C(=O)Nc3cccnc32)c2ccccc21 | 102 | 105 | 106 | 105 | 97.2 | 90
Cn1cnc([N+](=O)[O-])c1Sc1ncnc2[nH]cnc12 [Azathioprine] | 100 | 98.4 | 103 | 103 | 97.5 | 103
Nc1nccc2c1ncn2C1C=C(CO)C(O)C1O (stereo not given) [3-Deazaneplanocin A (DZNeP)] | 103 | 86.2 | 102 | 82.1 | 98.1 | 81.5
CCN(CC)CCNC(=O)c1c(C)[nH]c(/C=C2\C(=O)Nc3ccc(F)cc32)c1C [Sunitinib Malate] | 107 | 94.6 | 99.4 | 92.6 | 101 | 104
CN[C@@H](C)C(=O)N[C@H]1CN(C(=O)CC(C)C)CC[C@H]2CC[C@@H](C(=O)NC(c3ccccc3)c3ccccc3)N2C1=O | 106 | 111 | 94.6 | 105 | 94 | 103
O=c1cc(N2CCOCC2)oc2c(-c3ccccc3)cccc12 | 110 | 102 | 100 | 97.3 | 105 | 105
CCOC(=O)c1[nH]c2cc(Cl)ccc2c1C(C(=O)NC(C)(C)C)N(C=O)Cc1ccc(Cl)cc1 (stereo not given) | 106 | 92.2 | 103 | 95.6 | 97.7 | 93.4
CC(C)(C)c1nc(-c2cccc(NS(=O)(=O)c3c(F)cccc3F)c2F)c(-c2ccnc(N)n2)s1 | 111 | 101 | 106 | 110 | 101 | 93
CC1(C)CNc2cc(NC(=O)c3cccnc3NCc3ccncc3)ccc21 [Motesanib Diphosphate (AMG-706)] | 103 | 97.7 | 104 | 87.8 | 97.4 | 93.9
C[C@H](Nc1ncnc2nc[nH]c12)c1cc2cccc(Cl)c2c(=O)n1-c1ccccc1 | 103 | 92.2 | 95.6 | 94.3 | 106 | 108
c1cc(-c2cnn3cc(-c4ccc(OCCN5CCCCC5)cc4)cnc23)ccn1 [Dorsomorphin 2HCl] | 113 | 98 | 119 | 108 | 110 | 98.3
CC/C(=C(\c1ccccc1)c1ccc(OCCN(C)C)cc1)c1ccccc1 [Tamoxifen Citrate] | 98.9 | 89.7 | 89 | 86.3 | 82.1 | 79.1
